Assay results: the OligoGym collection
Also: reference of the scale not given here.

The sequences below were run against RANGAP1 (assay: pooled miR-30 sensor sort-seq; sequence = guide strand). Conditions: shRNA.
Work on AATCTCTTTAATCACATCTTTA yielded a sensor-assay potency score (higher = more potent) of -1.26. TTCAACTCCGACTTCTTCTCTA was tested, and the sensor-assay potency score (higher = more potent) was 0.789. TTGACCTTGTCTTCACTCTTGA showed a sensor-assay potency score (higher = more potent) of 0.405. TTGAGTTTGAGGCTCTTGCCTT showed a sensor-assay potency score (higher = more potent) of -0.514. Work on TTCACTCTTGAGCAGACCCATG yielded a sensor-assay potency score (higher = more potent) of -1.41. TTGAACACAGATGACACCTTTA gave a sensor-assay potency score (higher = more potent) of -0.0745. TTGGAGTTGAAGGACGAGGAGT was tested, and the sensor-assay potency score (higher = more potent) was -0.814. Sequence TTTCCGGTGACATTCGGTCAGA has a sensor-assay potency score (higher = more potent) of -1.19.

The sequences below were run against RASGEF1A in the same assay as above. Conditions: shRNA.
For ATGAAGAACTCCAACATGCGGG, the sensor-assay potency score (higher = more potent) was -0.48. With TTCAGGAGCTGCACGATCTTGG the sensor-assay potency score (higher = more potent) was -0.661. TGAATCTTCTTGTCCTTCTCGA was tested, and the sensor-assay potency score (higher = more potent) was 0.828. Work on TTGCAGAAGTTGCTGGACGGGT yielded a sensor-assay potency score (higher = more potent) of -0.613. AAACTTGGCTGTCTTGACCTTG was tested, and the sensor-assay potency score (higher = more potent) was -0.781. For AATCTTCTTGTCCTTCTCGAAA, the sensor-assay potency score (higher = more potent) was -1.91. In the case of TGTTTCTTCTTCACCACCCGGC, the sensor-assay potency score (higher = more potent) is reported as 0.377. Work on AAGGTGAAGATGTACGTCCTAT yielded a sensor-assay potency score (higher = more potent) of 0.212. Sequence TGAAGAACTCCAACATGCGGGT has a sensor-assay potency score (higher = more potent) of -0.41. In the case of TTCTTGTCCTTCTCGAAAGGAC, the sensor-assay potency score (higher = more potent) is reported as -0.791. TTTTTCCATGTGGTTCTCGGGA showed a sensor-assay potency score (higher = more potent) of -0.794. With TAGGTCTTGGTCAGGTCCCCTC the sensor-assay potency score (higher = more potent) was -1.

Each sequence was assayed against RASGEF1C in the same assay as above. Conditions: shRNA.
TGAACCATTTCACATAAGCCTC showed a sensor-assay potency score (higher = more potent) of -1.38. TGTAGTTGCAGAAATTCCCCGT was tested, and the sensor-assay potency score (higher = more potent) was 0.202. In the case of TTTTCTGTTTGGTTCTCTGGGC, the sensor-assay potency score (higher = more potent) is reported as -0.505. Sequence TTCCACGTGGGTCAGCTGCTGG has a sensor-assay potency score (higher = more potent) of -1.01. Sequence ATGAAGAACTCAATCACCTGGG has a sensor-assay potency score (higher = more potent) of 0.211. TTTCACATAAGCCTCCAGGTTG showed a sensor-assay potency score (higher = more potent) of -0.649. TAGCACAGCCTGTTGAACCATT was tested, and the sensor-assay potency score (higher = more potent) was -1.09. ATGACAATCTTCTCTCGGCTGC showed a sensor-assay potency score (higher = more potent) of -0.296. Sequence TTTCTCGGGGTAGTAGTCGGCT has a sensor-assay potency score (higher = more potent) of -0.879. TTAGAGCTTTCCATCTTTCTTT showed a sensor-assay potency score (higher = more potent) of -0.12. TTTTTCTGTTTGGTTCTCTGGG gave a sensor-assay potency score (higher = more potent) of 0.0788. For TCTCACTTTCGTAAGAAGCCAA, the sensor-assay potency score (higher = more potent) was -0.537.

Each sequence was assayed against RASGRP2 in the same assay as above. Conditions: shRNA.
TTCTTGGTCTAGCAGAGCCTTC was tested, and the sensor-assay potency score (higher = more potent) was -1.75. Sequence TAGTCCTGAAACAGGATCTTGC has a sensor-assay potency score (higher = more potent) of -0.808. TCTATGTCGATTAGGCTGCTGT showed a sensor-assay potency score (higher = more potent) of -0.615. Work on TAGGAAACCATCTCCTCCCTGC yielded a sensor-assay potency score (higher = more potent) of 0.463. Work on TCAAACAACAGGGACATCTTGC yielded a sensor-assay potency score (higher = more potent) of -0.201. With TTCAAGTCAAACTCCGCTGGGA the sensor-assay potency score (higher = more potent) was 0.724. In the case of TAGCAGAGCCTTCAGCTCCTTG, the sensor-assay potency score (higher = more potent) is reported as -0.951. In the case of TTGGTAGATGTGGAGCAGCTTG, the sensor-assay potency score (higher = more potent) is reported as -1.27.
